Among all 5,500 compounds or so, about 2,000 (36%) were called active. Roughly 18% stayed inconclusive and do not appear here. Cut-off read from the data, not from the text of the source: active = normalized growth mostly below about 0.91 (no sharp cut-off); inconclusive = no clear call, values can overlap the other calls; inactive = mostly above about 0.92. This is one part of the list.
Test: chemical genetic growth profiling, strain panel (AID 1159580);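 note: tested at 20 µM; growth read once vehicle control cultures reached saturation at 30 °C; 1 = growth at the plate median or of vehicle wells; lower values mean less growth of the strain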
Conditions: growth OD

Measured: normalized growth

CCC(=O)O[C@H]1CCC2C3CCC4=CC(=O)CC[C@]4(C)C3CC[C@@]21C (some centres not stated)
inactive: S. cerevisiae deletion strains, locus YJR066W, strain TOR1, active compounds read low 0.884 | S. cerevisiae deletion strains, locus YKL009W, strain mrt4, active compounds read low 0.974 | S. cerevisiae deletion strains, locus YKL068W, active compounds read low 0.972 | S. cerevisiae deletion strains, locus YKR026C, strain gcn3, active compounds read low 0.96 | S. cerevisiae deletion strains, locus YKR091W, strain srl3, active compounds read low 0.948 | S. cerevisiae deletion strains, locus YLL001W, strain dnm1, active compounds read low 0.989 | S. cerevisiae deletion strains, locus YLL026W, active compounds read low 0.971 | S. cerevisiae deletion strains, locus YLL041C, strain sdh2, active compounds read low 0.957 | S. cerevisiae deletion strains, locus YLR027C, strain aat2, active compounds read low 0.93 | S. cerevisiae deletion strains, locus YLR058C, strain SHM2, active compounds read low 0.956 | S. cerevisiae deletion strains, locus YLR102C, strain apc9, active compounds read low 0.99 | S. cerevisiae deletion strains, locus YLR113W, strain HOG1, active compounds read low 0.941 | S. cerevisiae deletion strains, locus YLR221C, strain rsa3, active compounds read low 0.925 | S. cerevisiae deletion strains, locus YLR262C, strain YPT6, active compounds read low 0.633 | S. cerevisiae deletion strains, locus YLR268W, strain sec22, active compounds read low 0.934 | S. cerevisiae deletion strains, locus YLR357W, strain rsc2, active compounds read low 0.944 | S. cerevisiae deletion strains, locus YLR370C, strain arc18, active compounds read low 0.955 | S. cerevisiae deletion strains, locus YLR384C, strain iki3, active compounds read low 0.969 | S. cerevisiae deletion strains, locus YML016C, strain PPZ1, active compounds read low 0.982 | S. cerevisiae deletion strains, locus YML120C, strain ndi1, active compounds read low 0.952 | S. cerevisiae deletion strains, locus YML124C, strain tub3, active compounds read low 0.972 | S. cerevisiae deletion strains, locus YMR058W, strain fet3, active compounds read low 0.916 | S. cerevisiae deletion strains, locus YMR078C, strain ctf18, active compounds read low 0.978 | S. cerevisiae deletion strains, locus YMR125W, strain sto1, active compounds read low 0.913 | S. cerevisiae deletion strains, locus YMR129W, active compounds read low 0.942 | S. cerevisiae deletion strains, locus YMR231W, strain pep5, active compounds read low 0.957 | S. cerevisiae deletion strains, locus YMR263W, strain SAP30, active compounds read low 0.963 | S. cerevisiae deletion strains, locus YMR307W, strain GAS1, active compounds read low 0.917 | S. cerevisiae deletion strains, locus YNL067W, strain RPL9B, active compounds read low 0.985 | S. cerevisiae deletion strains, locus YNL183C, strain NPR1, active compounds read low 0.89 | S. cerevisiae deletion strains, locus YNL250W, strain rad50, active compounds read low 1 | S. cerevisiae deletion strains, locus YNL271C, strain bni1, active compounds read low 0.963 | S. cerevisiae deletion strains, locus YNL298W, strain CLA4, active compounds read low 0.949 | S. cerevisiae deletion strains, locus YNL322C, strain KRE1 (second series), active compounds read low 0.952 | S. cerevisiae deletion strains, locus YNL322C, strain KRE1, active compounds read low 0.958 | S. cerevisiae deletion strains, locus YNR049C, strain mso1, active compounds read low 0.932 | S. cerevisiae deletion strains, locus YNR052C, strain pop2, active compounds read low 0.924 | S. cerevisiae deletion strains, locus YOL006C, strain TOP1, active compounds read low 0.74 | S. cerevisiae deletion strains, locus YOL012C, strain htz1 0.608 | S. cerevisiae deletion strains, locus YOL147C, strain pex11, active compounds read low 0.967 | S. cerevisiae deletion strains, locus YOR001W, strain rrp6, active compounds read low 0.971 | S. cerevisiae deletion strains, locus YOR061W, strain CKA2, active compounds read low 0.971 | S. cerevisiae deletion strains, locus YOR069W, strain VPS5, active compounds read low 0.976 | S. cerevisiae deletion strains, locus YOR070C, strain gyp1, active compounds read low 0.944 | S. cerevisiae deletion strains, locus YOR080W, strain dia2, active compounds read low 0.941 | S. cerevisiae deletion strains, locus YOR136W, strain idh2, active compounds read low 0.965 | S. cerevisiae deletion strains, locus YOR144C, strain elg1, active compounds read low 0.968 | S. cerevisiae deletion strains, locus YOR231W, strain MKK1, active compounds read low 0.988 | S. cerevisiae deletion strains, locus YOR265W, strain rbl2, active compounds read low 0.946 | S. cerevisiae deletion strains, locus YOR290C, strain snf2, active compounds read low 0.892 | S. cerevisiae deletion strains, locus YOR316C, strain cot1, active compounds read low 0.987 | S. cerevisiae deletion strains, locus YPL055C, strain LGE1, active compounds read low 0.794 | S. cerevisiae deletion strains, locus YPL106C, strain sse1, active compounds read low 0.906 | S. cerevisiae deletion strains, locus YPL240C, strain hsp82, active compounds read low 0.978 | S. cerevisiae deletion strains, locus YPL256C, strain CLN2, active compounds read low 0.982 | S. cerevisiae deletion strains, locus YPR119W, strain clb2, active compounds read low 0.981 | S. cerevisiae deletion strains, locus YPR141C, strain kar3, active compounds read low 0.976 | S. cerevisiae deletion strains, locus YPR163C, strain tif3, active compounds read low 0.933 | S. cerevisiae deletion strains, locus YPR167C, strain met16, active compounds read low 0.971 | S. cerevisiae deletion strains, strain wtn01, active compounds read low 0.924 | S. cerevisiae strains, strain wild type, active compounds read low 0.944
active: S. cerevisiae deletion strains, locus YKL085W, strain MDH1 (second series), active compounds read low 0.901 | S. cerevisiae deletion strains, locus YKL085W, strain MDH1, active compounds read low 0.901 | S. cerevisiae deletion strains, locus YKL160W, strain elf1, active compounds read low 0.882 | S. cerevisiae deletion strains, locus YKR001C, strain vps1, active compounds read low 0.861 | S. cerevisiae deletion strains, locus YLR039C, strain RIC1, active compounds read low 0.653 | S. cerevisiae deletion strains, locus YLR258W, strain gsy2, active compounds read low 0.899 | S. cerevisiae deletion strains, locus YLR262C, strain YPT6 (second series), active compounds read low 0.671 | S. cerevisiae deletion strains, locus YLR320W, strain mms22, active compounds read low 0.83 | S. cerevisiae deletion strains, locus YLR330W, strain CHS5, active compounds read low 0.821 | S. cerevisiae deletion strains, locus YLR342W, strain FKS1 (second series), active compounds read low 0.745 | S. cerevisiae deletion strains, locus YLR342W, strain FKS1, active compounds read low 0.779 | S. cerevisiae deletion strains, locus YLR371W, strain rom2, active compounds read low 0.783 | S. cerevisiae deletion strains, locus YLR418C, strain cdc73, active compounds read low 0.672 | S. cerevisiae deletion strains, locus YML032C, strain rad52, active compounds read low 0.889 | S. cerevisiae deletion strains, locus YMR205C, strain PFK2, active compounds read low 0.785 | S. cerevisiae deletion strains, locus YMR223W, strain ubp8, active compounds read low 0.888 | S. cerevisiae deletion strains, locus YNL071W, strain lat1, active compounds read low 0.719 | S. cerevisiae deletion strains, locus YNL233W, strain BNI4, active compounds read low 0.803 | S. cerevisiae deletion strains, locus YNL248C, strain rpa49, active compounds read low 0.86 | S. cerevisiae deletion strains, locus YNL307C, strain MCK1, active compounds read low 0.679 | S. cerevisiae deletion strains, locus YOR083W, strain WHI5, active compounds read low 0.796 | S. cerevisiae deletion strains, locus YOR106W, strain vam3, active compounds read low 0.837 | S. cerevisiae deletion strains, locus YOR184W, strain ser1, active compounds read low 0.523 | S. cerevisiae deletion strains, locus YOR270C, strain vph1, active compounds read low 0.653 | S. cerevisiae deletion strains, locus YPL051W, strain arl3, active compounds read low 0.89 | S. cerevisiae deletion strains, locus YPL078C, strain atp4, active compounds read low 0.869

Reference: PubChem BioAssay AID1159580 (chemical genetic matrix, 2015)
